This is a sample that favours compounds with a hit; in the whole collection about 9.4% have one here.
NPC1 prom act = activates the NPC1 promoter | Potency, µM (titrated, usually from 9.22 µM), without a hit: at the top dose activation, most hits filed as activators | AID 485313 | 320,000 compounds, 2.4% hits | Huh7 NPC1 promoter luciferase reporter, 24 h; also: % of control where 0% means no effect; nearly all actives have a fitted effect of over 60% in size
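Quantitative HTS used a cell-based reporter: Huh7 cells stably bearing the NPC1 promoter upstream of luciferase were treated with compounds for 24 h, and promoter activation was read as luminescence.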
SMN2 splice enh = enhancers of SMN2 splice variant expression; HEK293 SMN2-luciferase splicing reporter, luminescence, 30-36 h; Potency, µM (highest dose often 46.1 µM), for the others: at the highest dose activity change, positive = activation, hits mostly activators; 210,000 compounds, 2.8% hits; AID 1458; also: % of control where 0% means no effect; nearly all actives have a fitted effect of over 55% in size
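qHTS luciferase splicing reporter: luminescence rises when SMN2 exon 7 is included in transfected HEK293 cells. Compound exposure lasted 30-36 h at 37C, with 4.5 mM final sodium butyrate as control, followed by a ONE-Glo read.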
ELG1 DNA repair = inhibitors of ELG1-dependent DNA repair in HEK293T cells | HEK293T ELG1-luciferase reporter, luminescence, 16 h; DNA damage induced by 5-fluorouridine | Potency, µM (highest dose often 46.1 µM), inactives show top-dose activity change, negative = inhibition, actives largely listed as inhibitors | 330,000 compounds, 2.3% hits | AID 504467; also: % is scaled to controls: 0 for no effect and ±100 for the full control effect; nearly all actives have a fitted effect of over 55% in size
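Cells (2,000 per well) received 5-fluorouridine plus test compound or DMSO and were incubated 16 hr at 37 °C, 5% CO2. Luciferase activity was read by luminescence 30 min after ONE-Glo addition; signal suppression marked inhibition of damage-induced ELG1 function.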
ELG1 genotox = induces genotoxicity in HEK293T cells with luciferase-tagged ELG1; 330,000 compounds, 1.3% hits; Potency, µM (titrated, usually from 46 µM), for inactives: top-dose activity change, positive = activation, usual class: activators; HEK293T ELG1-luciferase reporter, luminescence, 16 h; also: % of control where 0% means no effect; nearly all actives have a fitted effect of over 60% in size
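HEK293T cells expressing luciferase-tagged ELG1 were exposed to compound or DMSO vehicle for 16 hr at 37 °C and 5% CO2. Luciferase activity was then measured with ONE-Glo after 30 min at room temperature.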
FLuc modulator = firefly luciferase modulation, counter-screen for miR-21 project; P08659; purified FLuc, Km substrates, luminescence inhibition; Potency, µM (doses to about 57.5 µM), inactives show top-dose activity change, negative = inhibition, usual class: inhibitors; 360,000 compounds, 6.9% hits;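 also: plate controls were vehicle for no effect and reference inhibitor for full effect; nearly all actives have a fitted effect of over 55% in size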
Target sequence (P08659 whole entry, looked up): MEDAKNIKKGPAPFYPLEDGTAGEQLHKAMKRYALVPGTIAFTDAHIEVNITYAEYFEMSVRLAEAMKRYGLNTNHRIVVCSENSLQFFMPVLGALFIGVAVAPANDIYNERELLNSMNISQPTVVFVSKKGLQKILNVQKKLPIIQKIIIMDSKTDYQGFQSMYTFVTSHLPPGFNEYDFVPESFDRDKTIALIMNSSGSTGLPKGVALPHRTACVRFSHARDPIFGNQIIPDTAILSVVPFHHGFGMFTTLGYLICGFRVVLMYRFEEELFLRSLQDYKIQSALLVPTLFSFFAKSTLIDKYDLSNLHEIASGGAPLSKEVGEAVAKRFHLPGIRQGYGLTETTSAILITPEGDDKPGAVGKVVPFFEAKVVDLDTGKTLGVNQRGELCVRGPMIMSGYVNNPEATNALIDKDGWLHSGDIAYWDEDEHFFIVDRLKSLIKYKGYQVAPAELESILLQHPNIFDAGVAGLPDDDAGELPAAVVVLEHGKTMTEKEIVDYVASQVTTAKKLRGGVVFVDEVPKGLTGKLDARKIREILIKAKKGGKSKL
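Purified P. pyralis luciferase, 10 nM final, with Km-level 10 uM D-luciferin and 10 uM ATP in 50 mM Tris acetate pH 7.5, 10 mM Mg acetate, 0.01% Tween-20, 0.05% BSA; 6-point qHTS titration about 60 µM downward; luminescence read.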
Rab9 prom act = activates the Rab9 promoter; 320,000 compounds, 2.8% hits; AID 485297; Potency, µM (top dose mostly 9.22 µM), without a hit: at the highest dose activation, negative = inhibition, usual class: activators; Huh7 Rab9 promoter-luciferase reporter, luminescence, 24 h; also: % of control where 0% means no effect; nearly all actives have a fitted effect of over 60% in size
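Steps: seed 1500 Huh7 Rab9-luc cells per well, rest 2 h at 37 °C; add compound in DMSO; incubate 24 h; add luciferase reagent, 10 min ambient; read luminescence.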
Starred values were filed as active, the others as inactive; u = inconclusive; x = no result given; ! = a repeat was not active; [ ] = remark or other dose. Calls follow the shape of the dose curve; as a rule, active = well fitted curve in the direction sought with a large enough effect; inconclusive = small, poorly fitted or top-dose-only effect, or another doubt; inactive = no such curve, though single readings can be large; an effect the other way counts as inactive or inconclusive. Potency is read from the fitted curve at half-maximal effect.

SMILES	NPC1 prom act	SMN2 splice enh	ELG1 DNA repair	ELG1 genotox	FLuc modulator	Rab9 prom act
CCc1ccc(NC(=O)c2cc(C(C)C)on2)cc1	0.891µM*	1.41µM*	u	u	1.9µM*	0.631µM*
COc1cc(Br)cc(/C=C/c2ccc3cccc(O)c3n2)c1O	7.3%	x	7.3µM*	13.5%	u	6.4%
COc1ccc(C(=O)CNc2ccc(C)cc2C)cc1	22.8%	x	u	11.8%	12µM*	36.4%
Cc1cc(=O)[nH]c2nnc(SCC(N)=O)n12	x	x	x	x	-0.1%	x
C/C(CC(=O)N1CCCC1)=N\NC(=O)c1cc2ccccc2cc1O	14.4%	x	0.0%	-8.5%	15.1µM*	0.9%
N/C(=N\OCc1ccc([N+](=O)[O-])cc1)c1ccccn1	u	0.794µM*	u	0.082µM*	0.379µM*	u
CC(C)CN(c1ccccc1)S(=O)(=O)c1nnc(NC(=O)c2ccco2)s1	1.6%	x	u	-3.1%	0.849µM*!	-0.1%
O=C(NCC1CCCO1)c1cccc2ccccc12 (stereo not given)	1.1%	x	u	-4.3%	1.3%	-3.6%
O=C(CN1CCN(Cc2ccc(Cl)cc2)CC1)N/N=C/c1cccc(F)c1	-3.7%	x	u	-5.4%	-4.8%	-0.9%
Cc1ccc(N=Cc2c(O)c3ccccc3n(C)c2=O)cc1	-2.0%	x	8.3%	2.5%	0.426µM*	12.0%
CCCOc1ccc(C2c3c(-c4ccccc4O)n[nH]c3C(=O)N2CCc2ccccc2)cc1OCC (stereo not given)	x	3.9%	x	x	-0.6%	x
C=CCSc1nnc(-c2ccc([N+](=O)[O-])cc2)o1	3.55µM*	u	u	u	16.9µM*	3.98µM*
Cc1ccc([N+](=O)[O-])cc1N=Nc1c(C)[nH]n(C(N)=S)c1=O	-0.8%	x	-2.3%	-2.4%	-0.8%	-5.9%
COc1ccc(CCNC(=O)c2c(C)oc3nc(C)nc(N4CCOCC4)c23)cc1OC	x	x	x	x	4.4%	x
Cc1ccc(-n2nc(-c3ccccc3)cc2Nc2ccccc2N)cc1	1.3%	-2.7%	-17.0%	-2.9%	u	-0.8%
Cc1nc(N2CCN(c3ccccn3)CC2)c2c(C)c(C(=O)N3CCN(c4cccc(Cl)c4)CC3)sc2n1	-7.5%	x	11.6µM*	-8.9%	0.5%	-3.8%
CC(C)(C)c1ccc(S(=O)(=O)N2CCC(Oc3ccc(-n4cnnn4)cc3)CC2)cc1	x	4.4%	x	x	1.9%	x
Cc1ccc(NC(=O)c2cc(-c3ccc(C)c(C)c3O)n[nH]2)cc1C	-5.8%	x	-1.5%	-0.9%	0.1%	-3.2%
COc1ccc(C(=O)NNC(=O)COC(=O)c2sccc2C)cc1	-2.4%	x	11.2%	-2.6%	x	0.7%
COc1cccc(/C=c2\sc3nc(-c4cccs4)nn3c2=O)c1OC	0.0%	17.2%	1.0%	1.8%	8.49µM*	-3.0%
O=C(CN1C(=O)c2cccnc2Oc2ccc(Cl)cc21)NCCCc1ccccc1	-1.1%	x	18.3µM*	-11.8%	-10.4%	-6.5%
COc1ccc(N2CCN(CCCNC(=O)c3cnn(-c4ccc(F)cc4)c3-n3cccc3)CC2)cc1	x	x	x	x	-5.1%	x
CCC1CCCCN1CCCNC(=O)c1[nH]c2ccccc2c1Sc1ccc(Cl)cc1 (stereo not given)	x	x	x	x	-2.8%	x
COc1ccc(-c2csc(NC(=O)C3CC(=O)N(c4ccc5c(c4)OCCO5)C3)n2)cc1 (stereo not given)	-4.2%	x	23.1µM*	-3.7%	-14.4%	-2.5%
Cc1ccc(NC(=O)CSc2nc(NS(=O)(=O)c3ccccc3)cc(=O)[nH]2)cc1	0.2%	-12.3%	u	2.2%	-2.9%	0.4%
SMILES	NPC1 prom act	SMN2 splice enh	ELG1 DNA repair	ELG1 genotox	FLuc modulator	Rab9 prom act
c1ccc(Sc2ncnc3c2oc2ccccc23)nc1	u	45.9%	u	u	21.3µM*	u
CC1=C(c2ccc(C)cc2)S(=O)(=O)N(Cc2ccc(C(=O)Nc3ccc(F)cc3C)cc2)C1=O	x	x	x	x	-5.2%	x
Cc1ccc(/C=C/C(=O)Nc2ccccc2C(N)=O)cc1	2.82µM*	3.55µM*	u	u	0.849µM*	1.41µM*
CCOC(=O)c1ccc(NC(=O)c2cc3c(s2)CCC3)cc1	24.7%	x	1.1%	6.2%	u	15.6%
COc1ccc(OC)c(-c2csc(NC(=O)CN3C(=O)NC4(CCCC4)C3=O)n2)c1	-2.7%	x	1.5%	0.9%	-2.7%	-10.3%
Nc1c(C(=O)NCc2cccs2)nnn1CC(=O)Nc1cccc(F)c1	x	10.4%	x	x	0.1%	x
COc1ccc(-c2nc3ccccc3o2)cc1NC(=O)C(C)(C)Oc1ccc(Br)cc1	x	-5.8%	x	x	-4.8%	x
CCCOC1CCCN(C(=O)c2cc(COc3ccc(F)c(F)c3)on2)C1 (stereo not given)	2.82µM*	x	u	u	21.3µM*	2.82µM*
CC(C)(C)CC(C)(C)c1ccc(OCCO)cc1	x	-63.6%	x	x	x	x
Cc1nc2nc(-c3ccccc3)[nH]n2c(=O)c1Cc1ccccc1	25.2%	12.6µM*	u	8.9%	19µM*	21.2%
CC(=O)Nc1ccc(S(=O)(=O)N(Cc2ccccc2)Cc2ccccc2)cc1	x	-23.0%	x	x	u	x
COc1cccc(-c2cc(C(=O)N3CCCCC3C)no2)c1 (stereo not given)	1.58µM*	17.8µM*	u	9.2µM*	8.49µM*	2.24µM*
CC(C)CNC(=O)c1cc(-c2ccco2)on1	3.98µM*	u	u	u	13.5µM*	3.98µM*
C=CCn1cc(/C=N\NC(=O)c2cc3c(ccc4ccccc43)o2)c2ccccc21	-0.6%	3.0%	u	-6.4%	u	3.9%
Cc1cc(NC(=O)c2cccs2)n(-c2nc3ccccc3[nH]2)n1	-3.5%	-76.2%	-11.8%	-0.3%	-0.7%	-4.3%
Cc1ccc(OCc2cc(C(=O)N3CCN(C)C[C@@H]3c3ccccc3)no2)cc1C	2.82µM*	x	u	u	21.3µM*	2.51µM*
O=C(Cn1c(=O)n(Cc2ccc(F)cc2)c(=O)c2sc3ccccc3c21)NCc1ccccc1Cl	x	4.1%	x	x	-0.5%	x
COc1ccc(C(=O)Nc2ccc3oc(-c4ccc(OC)cc4)nc3c2)cc1	x	x	x	x	-13.4%	x
COc1ccc(-c2nsc(NC(=O)COc3ccc(C)c(C)c3)n2)cc1	x	3.1%	x	x	-7.2%	x

High-throughput results (PubChem)
